# Compound activity: PubChem BioAssay, Sanford-Burnham Center for Chemical Genomics
# Most compounds without a hit are left out; they make up all but 31% or so of the library.
# CYP2C19 activ = cytochrome P450 2C19 (human) activation; activation factor at 5 µM; recombinant CYP2C19, luciferin-H EGE luminescence; hits give high values; 0 = fully inhibited enzyme, 1 = untreated enzyme; P33261; 96,000 tested, under 10 active;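 active means activation factor of at least 2 at 5 µM in the primary screen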;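 further: 0 = wells with 2.5 mM tranylcypromine and 1 = vehicle-only wells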
# Target sequence (P33261 whole entry, looked up): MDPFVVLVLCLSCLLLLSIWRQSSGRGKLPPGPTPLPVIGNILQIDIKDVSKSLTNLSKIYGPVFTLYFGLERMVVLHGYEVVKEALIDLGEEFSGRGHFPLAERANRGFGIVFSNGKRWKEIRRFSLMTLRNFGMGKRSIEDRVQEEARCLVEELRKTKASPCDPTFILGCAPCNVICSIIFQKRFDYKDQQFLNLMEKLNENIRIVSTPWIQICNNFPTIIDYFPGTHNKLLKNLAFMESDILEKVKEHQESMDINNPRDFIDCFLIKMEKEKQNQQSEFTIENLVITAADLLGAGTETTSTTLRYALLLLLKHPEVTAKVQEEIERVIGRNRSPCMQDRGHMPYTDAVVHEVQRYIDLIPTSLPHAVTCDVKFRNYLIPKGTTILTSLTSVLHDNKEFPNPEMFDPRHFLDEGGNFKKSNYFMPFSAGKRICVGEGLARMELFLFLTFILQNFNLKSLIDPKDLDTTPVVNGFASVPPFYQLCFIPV
# CYP2C9 inhib = blocks human cytochrome P450 2C9. hit rate 20% among 96,000. P11712. inhibition, % at 5 µM. AID 777. CYP2C9 Supersomes, luciferin-H conversion, luminescence;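 active means blocking of liver enzyme CYP2C9 beyond about 50% at 5 µM, limit read from the data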
# PLAP activator = human PLAP activation; P05187; purified PLAP enzyme, luminescent substrate read-out; hits give high values; activation fold at 20 µM; hit rate 1.2% among 96,000; in the data active means activation fold above about 2
# CYP2C9 activ = CYP2C9 (human) activation; AID 1024; hit rate 1.4% among 96,000; activation factor at 5 µM; recombinant CYP2C9, luciferin-H conversion, luminescence; hits give high values; factor 1 = untreated enzyme, 0 = blocked;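 active means activation factor of 2 or more for CYP2C9 at a 5 µM dose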;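 further: 0 = sulfaphenazole-blocked wells and 1 = vehicle-only wells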
# CYP2C19 inhib = human CYP2C19 inhibition; CYP2C19 Supersomes, luciferin-H EGE luminescence, 30 min; inhibition, % at 5 µM; hit rate 21% among 96,000;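 active means CYP2C19 inhibition above a set limit at 5 µM in the primary screen, cut at about 50% in these data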;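 further: plate controls were negative control wells for no effect and 2.5 mM tranylcypromine positive control for full effect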
# * hit, by the source's call.
SMILES,CYP2C19 activ,CYP2C9 inhib,PLAP activator,CYP2C9 activ,CYP2C19 inhib
Fc1ccc(Cn2nnnc2CN2CCc3ccccc3C2)cc1,0.4,47,0.9,0.5,58*
COc1cc(CC(=O)N2CCc3ccccc32)cc(OC)c1OC,0.7,16,1.5,0.8,26
COc1cc(C)nc(NS(=O)(=O)c2ccccc2)n1,0.9,1,0.8,1,6
CCOCCCNC(=O)c1ccc(CS(=O)(=O)Cc2ccc(C)cc2)o1,0.9,18,1.2,0.8,11
CC(C)C1Oc2ccccc2N(CC(=O)NCCCN2C(C)CCCC2C)C1=O (centres undefined),1,-2,1,1,-3
CC(=O)N1CCN(Cc2ccc(Br)s2)CC1,0.7,-28,1.3,1.3,31
Cc1ccc(C)c(NC(=O)c2ccc3ccccc3n2)c1,1.2,-9,0.9,1.1,-16
CCc1ccc(CN2CCN(S(=O)(=O)Cc3ccccc3)CC2)cc1,0.8,1,0.9,1,18
O=C(CCCc1ccccc1)NCCN1CCOCC1,0.6,0,0.9,1,40
O=c1[nH]c(SCc2n[nH]c(=S)n2-c2ccccc2)nc2sc3c(c12)CCC3,0.7,72*,0.8,0.3,28
COC(=O)c1noc(-c2ccc(C)cc2)n1,1.1,-11,0.9,1.1,-5
COCCn1c(SCC(=O)OC(C)C)nnc1-c1ccccc1,0.6,-1,1,1,36
O=C(NCc1ccccc1)C(c1ccc(F)cc1)N(Cc1ccco1)C(=O)c1ccccn1 (centres undefined),0.4,23,1.2,0.8,62*
CCN(CC)S(=O)(=O)c1ccc2oc(SCc3ccc(F)cc3)nc2c1,0.8,69*,1.1,0.3,25
CCCC(O)(CCN(C)C)c1ccc(OC)cc1 (centres undefined),1,-2,0.9,1,2
Cn1cc(C(=O)c2ccc(Cl)cc2Cl)cc1C(=O)N/N=C(\N)COc1ccccc1,1,19,1.5,0.8,2
Cc1ccccc1C(=O)NNC(=O)Cc1cccc2ccccc12,0.6,-25,2*,1.2,42
Cc1ccc(S(=O)(=O)CC2CSc3nc4ccccc4n32)cc1 (centres undefined),0.3,54*,1.1,0.5,68*
COc1c2ccoc2nc2c(OC)cccc12,0.9,-5,1,1.1,6
Cc1ccc(C(N)=O)cc1S(=O)(=O)Nc1cccc(C)c1C,0,35,1,0.7,99*
COc1ccccc1/C=C/C(=O)c1c2c(c(C)[nH]c1=O)CCCC2,0.8,-128,1.1,2.3*,23
Cc1ccc(S(=O)(=O)CC(=O)c2ccc(C)c([N+](=O)[O-])c2)cc1,1.1,-105,1.2,2*,-7
CN1CCN(Cc2cc(=O)oc3cc4c(cc23)CCC4)CC1,0.4,64*,1.4,0.4,63*
CCc1cccc(CC)c1NC(=O)C1CC(=O)N(c2ccc3c(c2)OCCO3)C1 (centres undefined),0.3,89*,1.2,0.1,74*
Cc1c(-c2ccc(F)cc2)nc(N)c(C#N)c1-c1cccs1,1.1,-1,1,1,-6
SMILES,CYP2C19 activ,CYP2C9 inhib,PLAP activator,CYP2C9 activ,CYP2C19 inhib
CCC(C)(C)NC(=O)Cc1ccccc1OC,0.8,-62,1.1,1.6,22
COC(=O)C(NS(C)(=O)=O)(c1c(C)[nH]c2ccccc12)C(F)(F)F (centres undefined),0.4,12,1,0.9,64*
C=CCNC(=O)CC(=O)N/N=C/c1ccc(C(=O)OC)cc1,1,-5,1,1.1,-4
CCOc1ccc(NC(=O)c2cnc3scc(C)n3c2=O)cc1,1.1,-180,1.2,2.8*,-13
Cc1cccc(Cc2c(C)nc3c(C(=O)NCc4ccco4)cnn3c2C)c1,0.5,56*,1,0.4,50*
Cn1c(=O)[nH]c(=O)c2c1nc(N1CCCCCC1)n2CCSc1nc2ccccc2[nH]1,1,27,1.4,0.7,-5
COc1ccc(N=c2sc3ccccc3n2C)cc1,0.5,29,0.8,0.7,51*
O=C1CC(C(=O)Nc2ncccn2)C(c2ccccc2)O1 (centres undefined),0.9,-2,1.1,1,10
CCOc1cc(CNn2cnnc2)ccc1OCC(=O)NC1CCCCC1,0.7,65*,1.4,0.3,28
O=c1c(C=NCCCn2ccnc2)c(-c2ccccc2)[nH]n1-c1nc2ccccc2s1,0.1,98*,1.7,0,92*
O=C(CN1CCOCC1)Nc1nc(-c2ccc3c(c2)CCN3S(=O)(=O)c2ccccc2)cs1,0.3,86*,2*,0.1,68*
O=C(CCCOc1ccc(Cl)cc1Cl)N1CCN(c2ccccn2)CC1,0.2,43,1.5,0.6,76*
Cc1c(OCc2nn[nH]n2)ccc2c3c(c(=O)oc12)CCCC3,0.3,94*,1,0.1,67*
Cc1cc(C(=O)N2CCN(CCc3ccccc3)CC2)no1,0.6,6,1.1,0.9,42
COc1ccc(Cn2c(N)c(C#N)c3nc4ccccc4nc32)cc1OC,0.1,67*,1.3,0.3,90*
CCC(CC)C(=O)Nc1cc(C(=O)NCCc2ccccc2)ccc1Cl,0.7,46,1,0.5,31
COc1ccc(C(=S)N2CCCC2)cc1C,0.1,-42,1,1.4,91*
CSc1ccc(-c2c(C#N)c(N)nc3c2CCCC3)cc1,0.9,-6,0.6,1.1,14
CSCCC(NC(=O)c1ccccc1)C(=O)OCC(=O)Nc1ccc(C)c(Cl)c1 (centres undefined),0.6,82*,1.4,0.2,40
CCCC(=Nc1ccc(N)cc1)C1=C(O)C(C(=O)OC)C(C)(C)CC1=O (centres undefined),0.7,41,1,0.6,31
CCC(=O)NNC(=O)CCC(=O)Nc1ccccc1,1,-2,1.1,1,2
O=C1c2ccccc2C(=O)N1CC(=O)N1c2ccccc2CCc2ccccc21,1,8,0.9,0.9,3
CC(C)P(=O)(Cc1cccc(C#N)c1)C(C)C,0.9,3,1,1,11
Cc1oc(-c2ccccc2F)nc1CN1CCC(C(=O)NCCC2=CCCCC2)CC1,1,-127,1.8,2.3*,5
O=C(CSc1nnc(COc2ccccc2)n1Cc1ccco1)NCc1ccco1,0.4,78*,1.6,0.2,58*
O=C(c1ccc(S(=O)(=O)N2CCCCCC2)cc1)N1CCN(c2ccccn2)CC1,0.9,69*,1.7,0.3,8
COc1ccc(NC(=O)C2CCCN2S(=O)(=O)c2cccc3cccnc23)c(OC)c1 (centres undefined),0.7,92*,1.4,0.1,31
COc1cccc(C(CC(=O)Nc2cccc3ccccc23)NC(=O)c2ccccc2)c1 (centres undefined),0.5,81*,1.1,0.2,50
